Changes are numbered by the printed parent chain.
B1: ACACTTCA (ssRNA)
RNA 1: GAGUUCUACAGUCCGACGAUCCCAACACACUUCACACCUGGAAUUCUCGGGUGCCAA
RNA 2: UGGAGUGUGACAAUGGUGUUUG
DNA 1: GATCGTCGGACTGTAGAACTC
DNA 2: TTGGCACCCGAGAATTCCA
modifications: constant regions annealed to DNA blockers; guide miR-122 5' phosphate
B2: ACGTCTCA (ssRNA)
RNA 1: B1 RNA 1 with A29G, C30U, U31C
RNA 2: UGGAGUGUGACAAUGGUGUUUG
DNA 1: GATCGTCGGACTGTAGAACTC
DNA 2: TTGGCACCCGAGAATTCCA
modifications: constant regions annealed to DNA blockers; guide miR-122 5' phosphate
B3: GCACTCCG (ssRNA)
RNA 1: B1 RNA 1 with A27G, U32C, A34G
RNA 2: UGGAGUGUGACAAUGGUGUUUG
DNA 1: GATCGTCGGACTGTAGAACTC
DNA 2: TTGGCACCCGAGAATTCCA
modifications: constant regions annealed to DNA blockers; guide miR-122 5' phosphate
B4: GCACTCTA (ssRNA)
RNA 1: B1 RNA 1 with A27G, U32C, C33U
RNA 2: UGGAGUGUGACAAUGGUGUUUG
DNA 1: GATCGTCGGACTGTAGAACTC
DNA 2: TTGGCACCCGAGAATTCCA
modifications: constant regions annealed to DNA blockers; guide miR-122 5' phosphate
B5: GCACCTCA (ssRNA)
RNA 1: B1 RNA 1 with A27G, U31C
RNA 2: UGGAGUGUGACAAUGGUGUUUG
DNA 1: GATCGTCGGACTGTAGAACTC
DNA 2: TTGGCACCCGAGAATTCCA
modifications: constant regions annealed to DNA blockers; guide miR-122 5' phosphate
B6: ATATCTCA (ssRNA)
RNA 1: B1 RNA 1 with C28U, C30U, U31C
RNA 2: UGGAGUGUGACAAUGGUGUUUG
DNA 1: GATCGTCGGACTGTAGAACTC
DNA 2: TTGGCACCCGAGAATTCCA
modifications: constant regions annealed to DNA blockers; guide miR-122 5' phosphate
B7: GTATTCCA (ssRNA)
RNA 1: B1 RNA 1 with A27G, C28U, C30U, U32C
RNA 2: UGGAGUGUGACAAUGGUGUUUG
DNA 1: GATCGTCGGACTGTAGAACTC
DNA 2: TTGGCACCCGAGAATTCCA
modifications: constant regions annealed to DNA blockers; guide miR-122 5' phosphate
B8: GCACCCCA (ssRNA)
RNA 1: B1 RNA 1 with A27G, U31C, U32C
RNA 2: UGGAGUGUGACAAUGGUGUUUG
DNA 1: GATCGTCGGACTGTAGAACTC
DNA 2: TTGGCACCCGAGAATTCCA
modifications: constant regions annealed to DNA blockers; guide miR-122 5' phosphate
B9: ATACTTCA (ssRNA)
RNA 1: B1 RNA 1 with C28U
RNA 2: UGGAGUGUGACAAUGGUGUUUG
DNA 1: GATCGTCGGACTGTAGAACTC
DNA 2: TTGGCACCCGAGAATTCCA
modifications: constant regions annealed to DNA blockers; guide miR-122 5' phosphate
B10: ACACCCTA (ssRNA)
RNA 1: B1 RNA 1 with U31C, U32C, C33U
RNA 2: UGGAGUGUGACAAUGGUGUUUG
DNA 1: GATCGTCGGACTGTAGAACTC
DNA 2: TTGGCACCCGAGAATTCCA
modifications: constant regions annealed to DNA blockers; guide miR-122 5' phosphate
B11: ATGTCCCA (ssRNA)
RNA 1: B1 RNA 1 with C28U, A29G, C30U, U31C, U32C
RNA 2: UGGAGUGUGACAAUGGUGUUUG
DNA 1: GATCGTCGGACTGTAGAACTC
DNA 2: TTGGCACCCGAGAATTCCA
modifications: constant regions annealed to DNA blockers; guide miR-122 5' phosphate
B12: ACGCCTCA (ssRNA)
RNA 1: B1 RNA 1 with A29G, U31C
RNA 2: UGGAGUGUGACAAUGGUGUUUG
DNA 1: GATCGTCGGACTGTAGAACTC
DNA 2: TTGGCACCCGAGAATTCCA
modifications: constant regions annealed to DNA blockers; guide miR-122 5' phosphate
B13: ACATTTCA (ssRNA)
RNA 1: B1 RNA 1 with C30U
RNA 2: UGGAGUGUGACAAUGGUGUUUG
DNA 1: GATCGTCGGACTGTAGAACTC
DNA 2: TTGGCACCCGAGAATTCCA
modifications: constant regions annealed to DNA blockers; guide miR-122 5' phosphate
B14: ACATCCCA (ssRNA)
RNA 1: B1 RNA 1 with C30U, U31C, U32C
RNA 2: UGGAGUGUGACAAUGGUGUUUG
DNA 1: GATCGTCGGACTGTAGAACTC
DNA 2: TTGGCACCCGAGAATTCCA
modifications: constant regions annealed to DNA blockers; guide miR-122 5' phosphate
B15: GTGCTCCA (ssRNA)
RNA 1: B1 RNA 1 with A27G, C28U, A29G, U32C
RNA 2: UGGAGUGUGACAAUGGUGUUUG
DNA 1: GATCGTCGGACTGTAGAACTC
DNA 2: TTGGCACCCGAGAATTCCA
modifications: constant regions annealed to DNA blockers; guide miR-122 5' phosphate
B16: ATGCTCCG (ssRNA)
RNA 1: B1 RNA 1 with C28U, A29G, U32C, A34G
RNA 2: UGGAGUGUGACAAUGGUGUUUG
DNA 1: GATCGTCGGACTGTAGAACTC
DNA 2: TTGGCACCCGAGAATTCCA
modifications: constant regions annealed to DNA blockers; guide miR-122 5' phosphate
B17: GCATTTCA (ssRNA)
RNA 1: B1 RNA 1 with A27G, C30U
RNA 2: UGGAGUGUGACAAUGGUGUUUG
DNA 1: GATCGTCGGACTGTAGAACTC
DNA 2: TTGGCACCCGAGAATTCCA
modifications: constant regions annealed to DNA blockers; guide miR-122 5' phosphate
B18: ATACCTCA (ssRNA)
RNA 1: B1 RNA 1 with C28U, U31C
RNA 2: UGGAGUGUGACAAUGGUGUUUG
DNA 1: GATCGTCGGACTGTAGAACTC
DNA 2: TTGGCACCCGAGAATTCCA
modifications: constant regions annealed to DNA blockers; guide miR-122 5' phosphate
B19: GCATTCCA (ssRNA)
RNA 1: B1 RNA 1 with A27G, C30U, U32C
RNA 2: UGGAGUGUGACAAUGGUGUUUG
DNA 1: GATCGTCGGACTGTAGAACTC
DNA 2: TTGGCACCCGAGAATTCCA
modifications: constant regions annealed to DNA blockers; guide miR-122 5' phosphate

Each binder was assayed against AGO2 WT (phosphosite mutant background) (Homo sapiens, UniProt Q9UKV8 1-859, S387D;S824A;S828D;S831D;S834A) (assay: RNA Bind-n-Seq (nitrocellulose filter binding and sequencing); miR-122 guide loaded in AGO2; 60 min incubation; 30 mM Tris pH 8.0, 100 mM potassium acetate, 2 mM magnesium acetate, 0.5 mM TCEP, 0.005% NP-40, 0.01 mg/ml yeast tRNA; 3 nM AGO2-miR-122, 100 nM RNA library; 60; high values mean tight binding). Conditions: protein: recombinant; tags: His6 (N-terminal, pFastBac HTA).
Method in brief: (§1)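 Fold enrichment is each target's read fraction divided by its read fraction in the input library. Sf9 insect cells expressed His-tagged AGO2 from baculovirus; the protein was loaded with a synthetic guide RNA and purified by Ni-NTA and a biotinylated capture oligo. The bound RNA was extracted, reverse-transcribed, barcode-amplified and sequenced on Illumina.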

AGO2 WT (phosphosite mutant background), sequence (Q9UKV8 whole entry S387D/S824A/S828D/S831D/S834A): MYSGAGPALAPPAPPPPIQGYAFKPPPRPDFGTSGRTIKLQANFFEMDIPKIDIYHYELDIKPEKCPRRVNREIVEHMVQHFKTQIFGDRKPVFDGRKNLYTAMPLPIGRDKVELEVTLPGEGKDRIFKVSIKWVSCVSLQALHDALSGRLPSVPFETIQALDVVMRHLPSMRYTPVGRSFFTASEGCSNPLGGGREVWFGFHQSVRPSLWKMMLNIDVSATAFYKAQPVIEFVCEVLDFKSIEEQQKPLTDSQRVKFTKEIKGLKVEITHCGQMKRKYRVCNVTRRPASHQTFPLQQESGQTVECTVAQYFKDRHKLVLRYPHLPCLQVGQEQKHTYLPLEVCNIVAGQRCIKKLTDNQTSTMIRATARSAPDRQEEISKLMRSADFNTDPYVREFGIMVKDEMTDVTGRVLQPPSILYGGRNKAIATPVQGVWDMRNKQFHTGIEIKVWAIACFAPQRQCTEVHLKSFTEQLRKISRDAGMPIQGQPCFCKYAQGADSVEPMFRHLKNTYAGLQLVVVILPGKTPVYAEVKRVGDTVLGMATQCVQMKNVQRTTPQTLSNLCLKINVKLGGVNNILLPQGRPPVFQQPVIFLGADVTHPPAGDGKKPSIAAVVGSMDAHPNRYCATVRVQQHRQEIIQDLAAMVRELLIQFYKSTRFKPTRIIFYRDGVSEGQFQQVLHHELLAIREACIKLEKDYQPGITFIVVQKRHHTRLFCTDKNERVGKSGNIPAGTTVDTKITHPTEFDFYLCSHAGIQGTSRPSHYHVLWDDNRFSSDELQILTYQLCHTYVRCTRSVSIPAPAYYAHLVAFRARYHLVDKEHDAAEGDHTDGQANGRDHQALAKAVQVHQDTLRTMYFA

Binder | binding signal
B1 | 0.24 fold enrichment over input
B2 | 0.177 fold enrichment over input
B3 | 85.3 fold enrichment over input
B4 | 0.168 fold enrichment over input
B5 | 0.17 fold enrichment over input
B6 | 0.165 fold enrichment over input
B7 | 0.18 fold enrichment over input
B8 | 0.164 fold enrichment over input
B9 | 0.136 fold enrichment over input
B10 | 0.142 fold enrichment over input
B11 | 0.155 fold enrichment over input
B12 | 0.15 fold enrichment over input
B13 | 0.235 fold enrichment over input
B14 | 0.154 fold enrichment over input
B15 | 0.17 fold enrichment over input
B16 | 0.186 fold enrichment over input
B17 | 0.165 fold enrichment over input
B18 | 0.138 fold enrichment over input
B19 | 0.182 fold enrichment over input

The binders below were run against AGO2 L192P (Homo sapiens, UniProt Q9UKV8 1-859, L192P;S387D;S824A;S828D;S831D;S834A) in the same assay as above. Conditions: protein: recombinant; tags: His6 (N-terminal, pFastBac HTA).
Method in brief: as §1

AGO2 L192P, sequence (Q9UKV8 whole entry L192P/S387D/S824A/S828D/S831D/S834A): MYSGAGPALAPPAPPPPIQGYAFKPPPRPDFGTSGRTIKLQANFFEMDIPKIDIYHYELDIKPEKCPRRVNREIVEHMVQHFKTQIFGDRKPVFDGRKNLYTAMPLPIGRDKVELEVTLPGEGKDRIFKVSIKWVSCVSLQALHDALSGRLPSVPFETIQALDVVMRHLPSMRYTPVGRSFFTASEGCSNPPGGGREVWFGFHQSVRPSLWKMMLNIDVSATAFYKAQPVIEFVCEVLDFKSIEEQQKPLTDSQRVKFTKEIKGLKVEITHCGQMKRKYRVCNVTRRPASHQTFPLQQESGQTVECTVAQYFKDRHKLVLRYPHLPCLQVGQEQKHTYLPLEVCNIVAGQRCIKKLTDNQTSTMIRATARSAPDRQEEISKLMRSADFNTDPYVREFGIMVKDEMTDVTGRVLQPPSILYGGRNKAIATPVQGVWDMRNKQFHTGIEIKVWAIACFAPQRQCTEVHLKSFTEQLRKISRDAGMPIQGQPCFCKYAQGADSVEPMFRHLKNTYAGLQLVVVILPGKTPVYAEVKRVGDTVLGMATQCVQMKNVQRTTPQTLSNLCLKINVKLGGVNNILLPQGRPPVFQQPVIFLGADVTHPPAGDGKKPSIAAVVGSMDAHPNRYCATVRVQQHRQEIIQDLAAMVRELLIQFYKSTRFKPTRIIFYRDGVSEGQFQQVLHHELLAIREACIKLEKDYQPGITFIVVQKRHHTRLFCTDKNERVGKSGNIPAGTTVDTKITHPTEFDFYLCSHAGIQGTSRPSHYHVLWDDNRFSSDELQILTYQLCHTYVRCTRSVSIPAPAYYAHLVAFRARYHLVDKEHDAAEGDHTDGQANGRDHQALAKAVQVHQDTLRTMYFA

Binder | binding signal
B1 | 0.941 fold enrichment over input
B2 | 0.659 fold enrichment over input
B3 | 60.8 fold enrichment over input
B4 | 0.562 fold enrichment over input
B5 | 0.761 fold enrichment over input
B6 | 0.635 fold enrichment over input
B7 | 0.545 fold enrichment over input
B8 | 0.6 fold enrichment over input
B9 | 0.646 fold enrichment over input
B10 | 0.6 fold enrichment over input
B11 | 0.54 fold enrichment over input
B12 | 0.597 fold enrichment over input
B13 | 1.13 fold enrichment over input
B14 | 0.641 fold enrichment over input
B15 | 0.594 fold enrichment over input
B16 | 1.56 fold enrichment over input
B17 | 0.769 fold enrichment over input
B18 | 0.642 fold enrichment over input
B19 | 0.661 fold enrichment over input

The binders below were run against AGO2 A367P (Homo sapiens, UniProt Q9UKV8 1-859, A367P;S387D;S824A;S828D;S831D;S834A) in the same assay as above. Conditions: protein: recombinant; tags: His6 (N-terminal, pFastBac HTA).
Method in brief: as §1

AGO2 A367P, sequence (Q9UKV8 whole entry A367P/S387D/S824A/S828D/S831D/S834A): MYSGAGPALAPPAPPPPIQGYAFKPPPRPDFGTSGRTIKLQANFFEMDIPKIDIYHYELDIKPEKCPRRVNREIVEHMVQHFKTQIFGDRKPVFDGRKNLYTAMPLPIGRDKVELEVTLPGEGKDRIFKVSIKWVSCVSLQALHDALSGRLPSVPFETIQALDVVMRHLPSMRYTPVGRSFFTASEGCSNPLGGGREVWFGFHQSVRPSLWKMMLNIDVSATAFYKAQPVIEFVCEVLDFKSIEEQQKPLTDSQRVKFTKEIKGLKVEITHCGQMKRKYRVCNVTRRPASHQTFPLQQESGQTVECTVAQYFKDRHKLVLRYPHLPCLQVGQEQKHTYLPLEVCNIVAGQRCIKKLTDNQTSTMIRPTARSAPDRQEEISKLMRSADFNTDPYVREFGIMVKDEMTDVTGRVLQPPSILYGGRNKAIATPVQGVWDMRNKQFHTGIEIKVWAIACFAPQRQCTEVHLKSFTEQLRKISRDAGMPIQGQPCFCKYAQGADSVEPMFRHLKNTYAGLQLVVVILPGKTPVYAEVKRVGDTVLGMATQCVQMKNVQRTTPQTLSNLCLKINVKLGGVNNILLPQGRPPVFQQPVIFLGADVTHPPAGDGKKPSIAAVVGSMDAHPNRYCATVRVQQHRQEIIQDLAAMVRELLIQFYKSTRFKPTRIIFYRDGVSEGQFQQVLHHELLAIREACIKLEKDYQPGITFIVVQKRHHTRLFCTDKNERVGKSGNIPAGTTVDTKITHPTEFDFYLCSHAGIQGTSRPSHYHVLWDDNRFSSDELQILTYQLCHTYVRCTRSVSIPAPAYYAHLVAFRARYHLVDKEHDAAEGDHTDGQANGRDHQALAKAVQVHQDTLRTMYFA

Binder | binding signal
B1 | 0.66 fold enrichment over input
B2 | 0.413 fold enrichment over input
B3 | 86.8 fold enrichment over input
B4 | 0.306 fold enrichment over input
B5 | 0.505 fold enrichment over input
B6 | 0.396 fold enrichment over input
B7 | 0.446 fold enrichment over input
B8 | 0.263 fold enrichment over input
B9 | 0.396 fold enrichment over input
B10 | 0.25 fold enrichment over input
B11 | 0.303 fold enrichment over input
B12 | 0.316 fold enrichment over input
B13 | 0.727 fold enrichment over input
B14 | 0.325 fold enrichment over input
B15 | 0.522 fold enrichment over input
B16 | 1.45 fold enrichment over input
B17 | 0.434 fold enrichment over input
B18 | 0.406 fold enrichment over input
B19 | 0.356 fold enrichment over input

Each binder was assayed against AGO2 T357M (Homo sapiens, UniProt Q9UKV8 1-859, T357M;S387D;S824A;S828D;S831D;S834A) in the same assay as above. Conditions: protein: recombinant; tags: His6 (N-terminal, pFastBac HTA).
Method in brief: as §1

AGO2 T357M, sequence (Q9UKV8 whole entry T357M/S387D/S824A/S828D/S831D/S834A): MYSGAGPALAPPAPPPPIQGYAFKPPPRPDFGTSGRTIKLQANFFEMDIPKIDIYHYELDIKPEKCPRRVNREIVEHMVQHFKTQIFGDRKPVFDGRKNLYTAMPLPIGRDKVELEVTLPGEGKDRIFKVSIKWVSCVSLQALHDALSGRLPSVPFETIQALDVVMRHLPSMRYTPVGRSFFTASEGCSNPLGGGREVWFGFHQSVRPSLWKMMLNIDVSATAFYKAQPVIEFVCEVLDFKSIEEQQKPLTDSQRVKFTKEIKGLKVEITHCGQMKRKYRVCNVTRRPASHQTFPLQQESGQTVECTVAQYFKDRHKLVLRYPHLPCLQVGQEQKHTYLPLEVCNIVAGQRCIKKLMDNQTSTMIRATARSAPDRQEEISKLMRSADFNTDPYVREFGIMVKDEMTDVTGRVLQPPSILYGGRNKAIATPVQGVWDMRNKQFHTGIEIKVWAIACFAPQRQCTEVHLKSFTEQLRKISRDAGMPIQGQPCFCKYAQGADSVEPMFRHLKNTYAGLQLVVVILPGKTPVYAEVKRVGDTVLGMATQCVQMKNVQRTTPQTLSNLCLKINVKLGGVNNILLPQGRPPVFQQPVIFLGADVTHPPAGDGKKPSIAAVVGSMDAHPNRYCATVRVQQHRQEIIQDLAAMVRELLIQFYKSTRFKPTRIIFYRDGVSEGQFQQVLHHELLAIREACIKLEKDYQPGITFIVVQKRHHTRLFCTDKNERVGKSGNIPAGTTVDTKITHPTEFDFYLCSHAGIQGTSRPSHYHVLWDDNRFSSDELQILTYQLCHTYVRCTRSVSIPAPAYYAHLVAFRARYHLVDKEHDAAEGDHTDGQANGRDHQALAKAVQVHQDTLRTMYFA

Binder | binding signal
B1 | 0.675 fold enrichment over input
B2 | 0.689 fold enrichment over input
B3 | 35.6 fold enrichment over input
B4 | 0.561 fold enrichment over input
B5 | 0.643 fold enrichment over input
B6 | 0.657 fold enrichment over input
B7 | 0.623 fold enrichment over input
B8 | 0.699 fold enrichment over input
B9 | 0.62 fold enrichment over input
B10 | 0.636 fold enrichment over input
B11 | 0.599 fold enrichment over input
B12 | 0.623 fold enrichment over input
B13 | 0.709 fold enrichment over input
B14 | 0.628 fold enrichment over input
B15 | 0.649 fold enrichment over input
B16 | 0.527 fold enrichment over input
B17 | 0.679 fold enrichment over input
B18 | 0.575 fold enrichment over input
B19 | 0.65 fold enrichment over input

The binders below were run against AGO2 F182del (Homo sapiens, UniProt Q9UKV8 1-859, S387D;S824A;S828D;S831D;S834A;del182-182) in the same assay as above. Conditions: protein: recombinant; tags: His6 (N-terminal, pFastBac HTA).
Method in brief: as §1

AGO2 F182del, sequence (Q9UKV8 other isoform, or with tags, fused parts or gaps S387D;S824A;S828D;S831D;S834A;del182-182): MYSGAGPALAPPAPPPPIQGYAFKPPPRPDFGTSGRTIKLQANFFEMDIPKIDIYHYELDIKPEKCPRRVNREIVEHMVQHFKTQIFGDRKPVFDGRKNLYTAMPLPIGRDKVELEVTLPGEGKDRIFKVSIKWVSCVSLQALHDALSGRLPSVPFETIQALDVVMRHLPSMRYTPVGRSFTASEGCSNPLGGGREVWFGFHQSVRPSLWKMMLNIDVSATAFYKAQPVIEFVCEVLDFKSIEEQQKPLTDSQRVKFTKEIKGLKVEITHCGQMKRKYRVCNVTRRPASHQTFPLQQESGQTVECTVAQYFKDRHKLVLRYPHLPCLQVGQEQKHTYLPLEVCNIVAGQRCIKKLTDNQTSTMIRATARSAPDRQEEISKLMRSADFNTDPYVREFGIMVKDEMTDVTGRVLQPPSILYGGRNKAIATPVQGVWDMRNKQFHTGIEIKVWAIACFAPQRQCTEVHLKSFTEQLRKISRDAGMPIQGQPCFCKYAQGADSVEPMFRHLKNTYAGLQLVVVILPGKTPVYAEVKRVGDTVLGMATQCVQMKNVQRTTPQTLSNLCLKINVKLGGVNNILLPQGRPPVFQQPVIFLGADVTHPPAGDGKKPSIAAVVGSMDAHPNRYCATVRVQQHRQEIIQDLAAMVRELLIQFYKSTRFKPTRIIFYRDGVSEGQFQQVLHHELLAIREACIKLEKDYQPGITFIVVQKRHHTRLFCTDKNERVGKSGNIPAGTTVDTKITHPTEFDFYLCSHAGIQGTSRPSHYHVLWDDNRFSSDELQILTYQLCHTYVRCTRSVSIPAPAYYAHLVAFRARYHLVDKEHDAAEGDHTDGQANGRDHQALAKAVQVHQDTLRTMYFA

Binder | binding signal
B1 | 2.79 fold enrichment over input
B2 | 1.38 fold enrichment over input
B3 | 69.5 fold enrichment over input
B4 | 0.786 fold enrichment over input
B5 | 2.01 fold enrichment over input
B6 | 1.42 fold enrichment over input
B7 | 0.898 fold enrichment over input
B8 | 0.666 fold enrichment over input
B9 | 1.33 fold enrichment over input
B10 | 0.799 fold enrichment over input
B11 | 0.697 fold enrichment over input
B12 | 0.822 fold enrichment over input
B13 | 4.77 fold enrichment over input
B14 | 1.11 fold enrichment over input
B15 | 0.604 fold enrichment over input
B16 | 1.55 fold enrichment over input
B17 | 1.83 fold enrichment over input
B18 | 1.82 fold enrichment over input
B19 | 1.01 fold enrichment over input

— publication PMC12529666, “Dysregulation of AGO2-miRNA dynamics underlies the AGO2-associated Lessel–Kreienkamp syndrome”
